# Compound activity: PubChem, several laboratories
# HSF1 inhib: HSF1 inhibitors in luciferase reporter cells, primary screen, cell-based, NIH3T3, luminescence; NIH3T3-HGL HSE-luciferase, MG132-induced, luminescence 8 h; active compounds read low; activity change, negative = inhibition, % at 7.5 µM (by protocol); 300,000 tested, 0.77% active; AID 2098, 2009;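 active means more than half of replicate wells show activity change below -50%, luminescence cut by over half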;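 further: luciferase reports HSF-1 transcriptional activity via heat shock element; 0% = median of DMSO wells and -100% = zero luminescence signal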
# HSP90 inh: HSP90 inhibitors, primary screen, cell lysate, luminescence; inhibition, % at 5.6 µM; Rabbit reticulocyte lysate, luciferase refolding luminescence, 3 h; Heat shock protein HSP 90 (rabbit reticulocyte lysate; luciferase refolding); 290,000 tested, 0.91% active;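 active means inhibition above the screen-wide mean plus 3 SD, computed separately per campaign, cut at about 16% in these data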;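 further: 0% = DMSO wells and 100% = 60 µM geldanamycin wells; inhibitors lower the luminescence because luciferase stays unfolded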
# FXN GAA850 act: FXN promoter activators, primary screen, cell-based, luciferase luminescence, HEK293 lucGAA850; HEK293 lucGAA850 FXN promoter luciferase reporter, 24 h; percent of 10 µM SAHA response; activation, % at 6 µM; 360,000 tested, 0.56% active; AID 540364, 2011;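 active means activation above the average of all compounds screened plus 3 SD, cutoff fixed separately per campaign, cut at about 7.5% in these data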;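 further: 0% = DMSO wells and 100% = 10 µM SAHA wells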
# PG9 binder: binders of HIV-1 gp120 antibody PG9, primary screen, biochemical, TR-FRET; 360,000 tested, 0.43% active; inhibition, % at 6.7 µM; HIV-1 gp120 / PG9 antibody interaction; TR-FRET gp120-PG9 antibody binding; AID 624416, 2012; in the data active means inhibition above about 8.5%
# SMARCA2 act: SMARCA2 (BRM) function activators, primary screen, cell-based, luminescence, high throughput. MG213 cells, MMTV-luciferase reporter, dexamethasone, overnight. activation, % at 9.1 µM. 370,000 tested, 1% active. AID 652017, 2013; in the data active means activation above about 7.8%;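 further: 0% = vehicle wells and 100% = reference activator wells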
# AI-2 QS modul: Vibrio harveyi AI-2 quorum sensing modulators, primary screen, JMH597 strain, luminescence/OD600 ratio | activity change, % at 7.5 µM | AID 2094, 2009 | 300,000 tested, 0.4% active | Vibrio harveyi JMH597 AI-2 luminescence/OD600 ratio, 9 h; active compounds read low; strain lacks LuxN and CqsS sensors; 0 = neutral-control median; in the data active means activity change below about -75%, passing the limit was not always enough;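 further: luminescence divided by OD600 gain over 9 h not by final OD600 alone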
# SMARCA2 act conf: SMARCA2 (BRM) function activators, confirmation, cell-based, luminescence, triplicate | activation, % at 9.1 µM | 3,500 tested, 30% active | MG213 cells, MMTV-luciferase with dexamethasone, overnight; MG213 cells expressing E1A, Rb sequestered; DMSO wells 0%, reference activator 100% | AID 652260, 2013 | shares compounds with SMARCA2 act;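 active means activation above its plate's cutoff, the mean activation of tested wells plus 3 SD, cut at about 7.9% in these data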
# VP16 Luc act: GAL4-VP16 luciferase reporter activation, counter-screen for SMARCA2 (BRM) activator project, cell-based, pG5luc, luminescence, high throughput. shares compounds with SMARCA2 act. 3,500 tested, 41% active. AID 686939, 2013. activation, % at 9.1 µM. HEK293 GAL4-VP16 pG5luc reporter; scaled: DMSO wells 0%, SAHA wells 100%;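 active means activation above the solvent-only control well mean plus 3 SD, averaged across control plates, cut at about 5.2% in these data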
# An asterisk follows results filed as active; · = no result given. The list is not random: actives were taken first. Their share in the collection is about 3.4%.
SMILES,HSF1 inhib,HSP90 inh,FXN GAA850 act,PG9 binder,SMARCA2 act,AI-2 QS modul,SMARCA2 act conf,VP16 Luc act
Cn1cnnc1SCC(=O)Nc1ccc2nc(SCc3ccccc3F)sc2c1,31,2,5,-3,9.9*,12,3,9.0*
Cc1cccc(NC(=O)CSCC(=O)Nc2ccc(N3CCOCC3)cc2N2CCOCC2)c1,·,·,0,-1,-4,·,·,·
COc1ccc(-c2cc(=O)c3cc(OC)ccc3o2)cc1,19,2,2,1,9.8*,3,6,7.0*
O=C(Nc1ccc(NC(=O)c2ccccc2F)cc1)c1cccs1,·,·,2,0,8.8*,·,5,7.7*
O=Cc1ccc(OCC(=O)N2CCc3ccccc32)c(Br)c1,·,·,2,-1,-1,·,·,·
Cc1cc(N2CCCC2)nc2ccccc12,-5,1,2,7,-1,23,·,·
O=C(Nc1ccc(C(F)(F)F)cc1)OC1CC2CC1[C@H]1CCCCN1[C@H]2Cc1ccccc1 (some centres not stated),·,·,·,·,-3,·,·,·
CC(=O)c1ccc(NC(=O)c2cc(Cl)sc2Cl)cc1,8,-1,5,-2,9.3*,8,6,7.5*
CCOC(=O)N1CCN(C(=O)c2ccc(S(=O)(=O)Nc3ccc(C)cc3)cc2)CC1,·,·,2,0,-6,·,·,·
CCCCCCC(=O)NC1CCCCN(Cc2ccc(C)cc2)C1=O (configuration not stated),·,·,·,·,-2,·,·,·
CS(=O)(=O)c1ccc2nc(NC(=O)c3ccccc3Cl)sc2c1,12,-5,-1,0,6,-5,·,·
CN(CC(=O)Nc1ccc(OC(F)(F)F)cc1)C(=O)Cc1c(Cl)cccc1Cl,-3,0,0,-4,2,27,·,·
COc1ccc(C(=O)N/N=C/c2ccc(N3CCOCC3)s2)cc1OC,·,·,1,-33,8.4*,·,-2,-1
CCC(=O)Oc1ccc2oc(=O)cc(C)c2c1,-2,-7,-1,-1,13*,15,-1,0
O=C(NC1=NCCS1)c1cccc(Br)c1,3,·,6,1,12*,9,17*,7.0*
COc1ccc(C2=NOC(C(=O)Nc3ccc(C(C)=O)cc3)C2)cc1OC (configuration not stated),2,2,0,-1,4,30,·,·
Cc1ccc(C)c(NC(=S)c2ccc3ccccc3n2)c1,24,-6,5,-3,8.5*,9,7,10*
COc1ccccc1NC(=O)Cn1cnc2sc(C(=O)Nc3cc(OC)c(OC)c(OC)c3)c(C)c2c1=O,2,2,-1,0,-5,23,·,·
Cc1cccc(NC(=S)NC(=O)c2ccc(-c3ccccc3)cc2)n1,-11,1,5,-2,11*,1,10*,6.7*
CCOC(=O)[C@]12CCCCC/C=C\1N(Cc1ccc(OC)cc1)C(=O)[C@H]2CC(=O)NCc1cccs1,·,·,·,·,-3,·,·,·
CCCn1c(N)c(N(CCOC)C(=O)COC(=O)COc2c(C)cc(C)cc2C)c(=O)[nH]c1=O,·,·,2,0,0,·,·,·
